PubChem BioAssay AID485367 (National Center for Advancing Translational Sciences (NCATS), 2010)
“And” between values parts separate entries of the source, which are not always exact repeats. Equal entries are not always repeated. Among all 330,000 compounds or so, about 560 (0.17%) were called active. Not shown: some 1% with an inconclusive outcome. This excerpt belongs to a sample that is enriched for actives. Values without a mark were called inactive. Calls follow the shape of the dose curve; as a rule, active = well fitted inhibition curve with a large enough effect; inconclusive = small, poorly fitted or top-dose-only effect, or effect the other way; inactive = flat fitted curve, though single readings scatter.

Molecular target: ATP-dependent 6-phosphofructokinase (Trypanosoma brucei brucei) (UniProt O15648)
Sequence (O15648 whole entry, looked up): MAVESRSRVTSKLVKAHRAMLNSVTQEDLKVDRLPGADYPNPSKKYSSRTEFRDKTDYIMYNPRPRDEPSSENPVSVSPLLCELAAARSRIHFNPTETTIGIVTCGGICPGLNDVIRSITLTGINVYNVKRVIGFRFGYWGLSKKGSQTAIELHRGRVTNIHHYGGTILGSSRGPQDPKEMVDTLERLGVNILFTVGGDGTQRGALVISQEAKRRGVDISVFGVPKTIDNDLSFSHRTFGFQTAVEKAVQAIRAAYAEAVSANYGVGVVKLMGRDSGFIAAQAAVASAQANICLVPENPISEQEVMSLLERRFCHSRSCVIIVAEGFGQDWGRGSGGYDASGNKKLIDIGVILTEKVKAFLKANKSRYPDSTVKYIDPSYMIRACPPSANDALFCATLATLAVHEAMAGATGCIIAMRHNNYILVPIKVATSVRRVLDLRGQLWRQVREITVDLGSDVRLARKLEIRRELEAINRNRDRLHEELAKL
Assay: qHTS Assay to Find Inhibitors of T. brucei phosphofructokinase; also: nearly all actives have a fitted effect of over 60% in size;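 as to activity, negative = inhibition: 0% = uninhibited 1x PFK enzyme wells and -100% = no-enzyme wells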
Settings: T. brucei PFK, ADP-Glo luminescence; series mostly up to 57.5 µM; activity, negative = inhibition: at the top concentration
Procedure, shortened: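 PFK 1.25 nM, F6P 0.5 mM, ATP 0.1 mM, 0.1 M TEA pH 8.0, 5 mM MgCl2, 0.01% Tween20, 0.1% BSA; 45 min RT. ADP-Glo readout. qHTS titration up to 57 uM; curves fitted, compounds curve-classed.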
Potency is read from the fitted curve at half-maximal effect.

SMILES	activity, negative = inhibition [%]	Potency
O=C(NCc1ccccn1)c1ccc2nc(-c3ccco3)c(-c3ccco3)nc2c1		2.13 µM (active)
CC(C)(C)c1cc(C(=O)NCc2cccnc2)ccn1	0.81	
CCCCC(CC(C)O)c1n[nH]c(=S)n1-c1ccccc1 (stereo not drawn)	1.94	
Cn1c2cc(B(O)O)sc2c2cnn(Cc3ccccc3F)c(=O)c21	-19.7	
Cn1c(=O)c([N+](=O)[O-])c(Oc2ccccc2)c2ccccc21	4.66	
Cc1cccc(NC(=S)NC23CN4CN(CN(C4)C2)C3)c1	-1.16	
CC(C)(C)NC(=O)NC(=O)COC(=O)Cc1c(F)cccc1Cl	-0.983	
Cc1[nH][nH]c(=O)c1C(c1ccc2c(c1)OCO2)c1c(C)[nH][nH]c1=O		23.9 µM (active)
CCCCn1c(N)c(N(Cc2ccccc2OC)C(=O)COc2cc(C)ccc2Cl)c(=O)[nH]c1=O	24.8	
Cc1cccc(NS(=O)(=O)c2ccc(-c3cnc(C4CC4)o3)cc2)c1	-6.58	
N/C(=N\OC(=O)Nc1ccc(Cl)c(Cl)c1)c1ncc(C(F)(F)F)cc1Cl		13.5 µM (active)
NC(=O)Nc1ccccc1C(=O)NCCc1ccccc1	-28.3	
CCOC(=O)c1c(CNCc2ccccc2F)c2sc(C)cc2n1C	-0.233	
Cc1nc2nc(COc3ccccc3)[nH]n2c(=O)c1C	3.97	
CC(=O)NCc1ccc(-c2csc(NC(=O)CCCc3nc4ccccc4c(=O)[nH]3)n2)cc1	1.84	
O=C(CC1C(=O)NCCN1CC(c1ccccc1)c1ccccc1)NCC1CCOCC1 (stereo not drawn)	-13.1	
CCOC1CS(=O)(=O)CC1OCC (stereo not drawn)	-1.39	
COc1ccc(/C=C/C(=O)c2ccc(NS(=O)(=O)c3ccc(C)cc3)cc2)cc1O	9.84	
Cc1ccc2c(c1)N(S(=O)(=O)c1cc(-c3cc(C)no3)ccc1C)CCO2	-4.63	
Cc1ccc2c(C)c(C(=O)N(C)CCC3CCCCO3)oc2c1C (stereo not drawn)	-4.76	
Cc1cc(NC(=O)CCC(=O)N(CC(=O)NCC2CCCO2)c2ccccc2C)no1 (stereo not drawn)	2.91	
Cc1ccn2c(=O)c(NC(=O)c3cccc4ccccc34)c(C)nc2c1	-3.25	
O=S(=O)(NC1CCN(S(=O)(=O)c2ccc3c(c2)OCCO3)CC1)c1c(F)cccc1F	-4.77	
O=C(Nc1nnc(Cc2ccc(Cl)cc2)s1)c1cccnc1	-6.39	
Cc1cc(C)cc(C(=O)N2CCN=C2SCc2ccc([N+](=O)[O-])cc2)c1	3.53	
COc1ccc(N2CCN(S(=O)(=O)c3ccc4c(c3)NC(=O)C(C)C(=O)N4)CC2)cc1 (stereo not drawn)	-3.57	
O=c1[nH]c(=S)[nH]c2[nH]c(=S)[nH]c12		16.9 µM (active) and 13.5 µM (active)

SMILES	activity, negative = inhibition [%]	Potency
C/C(=N/Nc1ccc(Cl)cc1)c1cnnc(-c2ccccc2)n1	5.32	
CC(C)c1ccc(N2CCN(C(=O)c3ccccc3NC(=O)/C=C(\C(=O)O)c3ccccc3)CC2)cc1	0.784	
CCOC(=O)c1c(/N=C/C2C(=O)CC(C)(C)CC2=O)sc(C)c1C	2.63	
O=C(c1ccccc1)c1cc(-c2ccccn2)c(N2CCOCC2)s1	1.02	
CCOCCOC(=O)C1=C(C)N(C)C(=O)NC1c1ccccc1F (stereo not drawn)	0.633	
COc1ccc(-c2nc3c(s2)CCc2onc(-c4ccc(OC)cc4)c2-3)cc1	-0.904	
Cc1nc2ccccc2c(=O)n1NC(=O)c1ccccc1	2.74	
O=C(COC(=O)CNS(=O)(=O)c1ccccc1)NC12CC3CC(CC(C3)C1)C2	-2.55	
CCCNC(=O)NC(=O)COC(=O)CC(NC(N)=O)c1ccc(Cl)cc1 (stereo not drawn)	-0.0234	
CN1C(CC(=O)Nc2ccc(Br)cc2)c2ccccc2CC1(C)C (stereo not drawn)	3.31	
C/C(=N/N1CCN(Cc2cccc3ccccc23)CC1)c1cccnc1	6.89	
Cc1c(CCO)c(=O)n(-c2ccccc2)n1S(=O)(=O)c1ccc(F)cc1	2	
CC(=O)c1nnn(-c2ccc(Cl)cc2C#N)c1C	-1.18	
COC(=O)c1cccc(NC(=O)CN2CCC(NC(=O)c3cc(OC)c(OC)c(OC)c3)CC2)c1	0.362	
O=C1CSc2ccc(C(=O)NCc3ccccn3)cc2N1	-9.69	
Cc1ccc(S(=O)(=O)N2CCCCC2)cc1NC(=O)[C@@H]1CCCN1C(=O)c1cccs1	-2.04	
Cc1cccc(NS(=O)(=O)c2cc(Cl)ccc2Cl)n1	-0.981	
O=C(CNC(=O)C1COc2ccccc2O1)N/N=C/c1cc(Br)c(O)c(Br)c1 (stereo not drawn)	-4.63	
Cc1ccc(-c2nn(-c3ccccc3)cc2C(=O)NCCCN2CCCC2=O)cc1	4.23	
C=CCn1cc(-c2cccc(C(F)(F)F)c2)cc(C#N)c1=O	-1.02	
O=C(COC(=O)/C=C/c1ccc(OC(F)F)cc1)NC1CCCCC1	6.89	
O=C(Nc1cc(C(F)(F)F)ccc1Cl)c1cc2nc3c(c(C(F)(F)F)n2n1)CCCC3	-1.59	
CCOc1ccc(C(c2c(C)[nH][nH]c2=O)c2c(C)[nH][nH]c2=O)cc1OCC	-5.84	
Cc1ccc(N2C(=O)C(CC(=O)Nc3cccc(F)c3)N(CCc3ccncc3)C2=O)cc1 (stereo not drawn)	-1.36	
O=[N+]([O-])c1ccc(N2CCN(c3ccc(O)cc3)CC2)c(Cl)c1	2.76	
CC1=NN(c2cccc(Cl)c2)C(=O)C12CC(C)=C(C)CS2 (stereo not drawn)	2.05	
